In the library only some 3.8% were active in any assay of this set; here they are far more common.
S2 tox: Viability Counterscreen for Primary qHTS for Inhibitors of ATXN expression; S2 cells (HEK-293 line with an ATXN2-luciferase reporter) viability, CellTiter-Fluor protease fluorescence, 24 h; Potency, µM (top dose mostly 56.7 µM), most hits filed as cytotoxic; 400,000 tested, 0.49% active; note: nearly all actives have a fitted effect of over 40% in size
TGFb SMAD3 inh: qHTS for Inhibitors of TGF-b. AID 588855, 2011. Potency, µM (titrated, usually from 46.1 µM), usual class: inhibitors. 410,000 tested, 1.2% active. HepG2 CAGA-GFP TGF-b/SMAD3 reporter, GFP fluorescence, 18 h; TGF-beta stimulated, 500 pg/mL final; note: nearly all actives have a fitted effect of over 65% in size
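GFP signal (ex488/em500-530) from TGF-beta-stimulated HEPG2 CAGA-GFP cells, 500 pg/mL final, 18 h at 37 degrees C in DMEM plus 1% FBS, normalized to unstimulated and DMSO-stimulated controls.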
ATXN2 expr inh: Primary qHTS for Inhibitors of ATXN expression. 360,000 tested, 0.72% active. HEK-293 ATXN2-luciferase reporter, luminescence, 24 h. Potency, µM (series often up to 57 µM), hits mostly inhibitors; note: nearly all actives have a fitted effect of over 55% in size
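qHTS (up to 57 uM final) was run with 24 h compound exposure of reporter cells at 37 °C. Each well was multiplexed: SteadyGlo luminescence measured ATXN2-luciferase expression after a fluorogenic Gly-Phe-AFC viability readout (25 uM final).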
HepG2 tox: qHTS for Inhibitors of TGF-b: Cytotox Counterscreen; HepG2 CAGA-GFP viability, ATP luminescence, 18 h; Potency, µM (doses to about 46.1 µM), most hits filed as cytotoxic; 410,000 tested, 0.76% active
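CellTiter-Glo luminescence gave cytotoxicity after 18 hours at 37 degrees C. The cells were HepG2 CAGA-GFP in 1% FBS DMEM, stimulated with 500 pg/mL TGF-beta after compound addition. %Activity was normalised to no-cell wells (complete cell-killing) and DMSO (no toxicity), and curves were fitted and classified.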
HT1080 IDH1KD tx: qHTS for induction of synthetic lethality in tumor cells producing 2HG: qHTS for the HT-1080-IDH1KD cell line | Potency, µM (doses to about 46.1 µM), most hits filed as cytotoxic | HT-1080 IDH1 knockdown viability, ATP luminescence, 48 h | 360,000 tested, 2% active | AID 686971, 2013
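Assay cells: HT-1080 with IDH1 knockdown, 750 per well, RPMI/5% FBS. Exposure: 48 h at 37 °C following 2 h pre-incubation. Read: CellTiter-Glo luminescence; fitted concentration-response, curve class assigned.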
HT1080NT lethal: qHTS for induction of synthetic lethality in tumor cells producing 2HG: qHTS for the HT-1080-NT fibrosarcoma cell line. HT-1080-NT fibrosarcoma viability, CellTiter-Glo ATP luminescence, 48 h. Potency, µM (series often up to 46.1 µM), usual class: cytotoxic. 360,000 tested, 1.6% active. AID 686970, 2013;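 note: NT is the 2HG producing partner of a matched IDH1 knockdown line; nearly all actives have a fitted effect of over 55% in size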
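Compounds were tested in concentration-response format on HT-1080-NT cells for 48 hours at 37 degrees C. Cell viability came from CellTiter-Glo luminescence; curves were classified by r2, response magnitude and activity.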
Hits are given with their value; i = inactive; ? = inconclusive; nt = no result given; [ ] = dose if it differs, or a comment. Calls come from the whole dose curve; as a rule, active = well fitted curve in the direction sought with a large enough effect; inconclusive = small, poorly fitted or top-dose-only effect, or another doubt; inactive = no such curve, though single readings can be large; an effect the other way counts as inactive or inconclusive.

SMILES | S2 tox | TGFb SMAD3 inh | ATXN2 expr inh | HepG2 tox | HT1080 IDH1KD tx | HT1080NT lethal
Cc1noc(-c2ccc(N(C)Cc3ccccc3)c([N+](=O)[O-])c2)n1 | i | ? | i | i | nt | nt
COc1ccc(/C=N/Nc2nccnc2Cl)cc1 | i | i | i | 7.9µM | 11µM | 10µM
O=C1C2C3C=CC(C3)C2C(=O)N1/N=C/c1cn(Cc2ccc(F)cc2)c2ccccc12 (stereo not drawn) | i | ? | ? | 0.891µM | ? | i
COc1cc(C(=O)NC(=S)NNC(=O)c2cnccn2)cc(OC)c1OC | i | i | ? | i | 15µM | ?
CN(C)CC1CC/C(=C\c2ccc(O)cc2)C1=O (stereo not drawn) | nt | ? | ? | i | 5.17µM | ?
Cc1cccc(NC(=O)C(=O)NNC(=O)c2ccc(C(C)(C)C)cc2)c1 | i | i | i | i | 8.2µM | 6.5µM
COC(=O)c1cc(C)nc(Nc2nc(C(N)Cc3ccc(Cl)cc3)cs2)n1 (stereo not drawn) | i | i | i | i | ? | i
O=C(N/N=C/c1cccc([N+](=O)[O-])c1)c1cc(-c2ccc3c(c2)OCO3)n[nH]1 | i | ? | i | i | i | i
COc1cc(-c2coc3c(C(=O)NCc4ccc(OC)c(OC)c4)cccc23)ccc1O | 16µM | ? | ? | i | 3.3µM | ?
O=C(Cc1ccc(-n2cccc2)cc1)NCc1ccccc1Cl | i | i | i | i | 8.2µM | 8.2µM
COc1cccc(OC)c1C(=O)Nc1sc2c(c1C(N)=O)CCN(Cc1ccccc1)C2 | i | i | i | i | i | i
COc1cc(OC)c2c(-c3cccc(-c4ccc(C(C)=O)cc4)c3)cc(=O)oc2c1 | i | ? | i | i | 3.3µM | 5.2µM
CCC(=O)N1CCc2cc(S(=O)(=O)N3CCN(c4ccccc4F)CC3)ccc21 | i | i | i | i | nt | nt
COc1ccccc1/C=C/C(=O)/C=C/c1ccccc1O | ? | ? | ? | i | 5.8µM | 6.5µM
CC(=O)c1ccccc1S(=O)(=O)N1CCN(c2nc(-c3cccs3)nc3ccccc23)CC1 | nt | nt | nt | nt | i | i
Cc1ccc(N2NC3(CCN(C(N)=O)CC3)NC2=O)cc1 | i | i | i | i | 6.5µM | 5.8µM
COc1cccc(-n2cc(C(=O)Nc3ccccc3C(N)=O)c3ccccc3c2=O)c1 | nt | i | nt | i | nt | nt
CCn1nc(C)cc1C(=O)NCC1Cc2cccc(-c3cccnc3)c2O1 (stereo not drawn) | i | nt | nt | nt | nt | nt
O=C(N/N=C/c1ccccc1Cl)c1ccncc1 | i | i | nt | i | i | i
CCOC(=O)c1c(S(=O)(=O)NCC(=O)N2CCN(c3cccc(Cl)c3)CC2)c(C)n(C)c1C | i | i | i | i | nt | nt
COc1cccc(/C=N/NC(=O)C(=O)N2CCCCCC2)c1O | i | i | i | i | 13µM | ?
Fc1cc(NC(=S)NCc2ccc(CNC(=S)Nc3ccc(Cl)c(F)c3)cc2)ccc1Cl | ? | ? | nt | 2.82µM | i | i
CC(=O)OC1CCC2C3CCC4OC(=O)CCC4C3CCC12C (stereo not drawn) | i | i | i | i | i | i
Oc1cccc(/C=N/N(Cc2ccccc2)c2ccccc2)c1 | i | ? | i | 12.6µM | 18.4µM | ?
Cc1cc(C)c(-n2c(SCCS(=O)(=O)c3ccc(F)cc3)n[nH]c2=O)c(C)c1 | ? | i | i | i | 18.4µM | ?
COC(=O)c1ccccc1NC(=O)Cn1c(=O)n(-c2ccc(C)cc2)c(=O)c2ccccc21 | nt | i | nt | i | nt | nt
CCCCNC(=O)[C@@H]1CC=C[C@@H]2CCN(Cc3ccccc3)C(=O)[C@@H]21 | nt | i | nt | i | nt | nt
COc1ccc(NC(=O)N(C)[C@H]2C[C@H]3c4[nH]c5ccc(-c6ccc(OC)cc6)cc5c4CCN3C(=O)[C@H]2[C@H](C)O)cc1 | ? | ? | ? | i | 16µM | 23µM
O=C(CSc1nc2nc(-c3cccs3)cc(C(F)(F)F)c2c(=O)[nH]1)Nc1c(F)c(F)c(F)c(F)c1F | i | i | ? | i | i | 11.6µM
COc1ccc(-c2cc(NC=O)c3ncc(-c4ccc(OC)c(OC)c4)n3c2)c(OC)c1 | ? | ? | i | i | 0.082µM | 0.0073µM
